This passage reports activity change, negative = inhibition results from PubChem BioAssay AID504652 (National Center for Advancing Translational Sciences (NCATS), 2011).

Structures are written as SMILES. Hit rate of the full screen: of about 360,000 compounds, about 11,000 (3.1%) were called active. The full list was thinned out, with actives kept by preference. Values without a mark were called inactive. No stated cut-off is given here; in the data, active means activity change below about -30%; inactive means the rest.
On the % scale 0 is the no-effect control and ±100 the full control effect.

D(1A) dopamine receptor (Homo sapiens), sequence (P21728 whole entry, looked up): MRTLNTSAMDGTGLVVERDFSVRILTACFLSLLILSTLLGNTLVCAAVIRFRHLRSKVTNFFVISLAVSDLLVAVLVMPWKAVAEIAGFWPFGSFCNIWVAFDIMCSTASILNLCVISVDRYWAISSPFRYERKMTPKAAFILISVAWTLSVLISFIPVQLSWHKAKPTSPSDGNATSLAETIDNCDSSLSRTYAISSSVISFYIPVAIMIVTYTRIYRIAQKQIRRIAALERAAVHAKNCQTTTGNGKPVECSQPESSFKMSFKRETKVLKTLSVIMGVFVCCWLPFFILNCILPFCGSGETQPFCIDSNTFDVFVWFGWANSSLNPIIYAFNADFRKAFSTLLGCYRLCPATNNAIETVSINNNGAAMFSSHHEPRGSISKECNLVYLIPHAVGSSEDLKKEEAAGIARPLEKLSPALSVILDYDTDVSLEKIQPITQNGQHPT

In the assay the target is D(1A) dopamine receptor (Homo sapiens) (UniProt P21728). In words: Antagonist of Human D 1 Dopamine Receptor: qHTS. As to conditions: HEK293 TREx D1 cells, calcium flux, dopamine EC80; at 10 µM; active compounds read low. An excerpt:
Dopamine receptors (DARs) are involved in the etiology and/or therapy of a number of neuropsychiatric and endocrine disorders. For instance, all receptor-based antiparkinsonian drugs work via stimulating the […] DAR subtype whereas all FDA-approved antipsychotic agents are antagonists of this receptor. […] There are three different types of allosteric modulators that we are seeking, two of which will stimulate or augment receptor signaling, allosteric agonists and potentiators, while the third, allosteric antagonists, will attenuate receptor signaling. The present primary screening assay measures compound antagonism after an EC80 addition of dopamine by tracking calcium flux in a […], inducible Hek293 Trex D1 cell line. NIH Chemical Genomics Center [NCGC] NIH Molecular Libraries Probe Centers Network [MLPCN] MLPCN Grant: NS064831-01 Assay Submitter (PI): David Sibley
Freshly passaged cells are plated in 1536 well black, clear bottom plates at a density of 4000 cells/well in 3 ul of complete media containing 1x tetracycline inducer. After an overnight incubation at 30 C in 5% CO2, cells are loaded with 2 ul of the no wash Calcium Assay Kit (ABD Bioquest) and incubated at room temperature for 30 to 90 minutes. Agonist read: A 10 cycle (1 second/cycle) baseline measurement is taken and then the FDSS online 1536 pintool delivers 23 nl of compound library (as well as dopamine controls) to the plate. The plate is measured for kinetically at 1 cycle/sec for 180 seconds. Following the 180 second read, 1 ul of an EC80 (negative modulation assay) is delivered by an onboard pipette head. Measurements are taken kinetically for an additional 180 seconds.
For the compound `Cn1c(=O)c2c(nc(Oc3ccc(C#N)cc3)n2Cc2ccc(Cl)cc2Cl)n(C)c1=O`, the activity change, negative = inhibition was 17.3%.
`COc1cccc(C(=O)Nc2ccc3oc(-c4ccc5ccccc5c4)nc3c2)c1`: the activity change, negative = inhibition was 7.96%.
Then `O=Cc1c(Nc2ccccc2Cl)nc2ccccn2c1=O`, with 9.2%; and `CC(C)CC(=O)N=C1SC2CS(=O)(=O)CC2N1CCc1ccccc1` (configuration not stated), with 4.43%; and `O=C1N(Cc2ccccc2)c2ccc(Cl)cc2C1(O)c1c[nH]c2ccccc12` (configuration not stated), with -8.31%.
Then `CCN(c1ccccc1)S(=O)(=O)c1cc(C(=O)NCc2ccccn2)ccc1C`, with -89.3% (active).
For the compound `COc1cc(OC)cc(C(=O)Nc2c(C(=O)Nc3ccc(F)cc3)oc3ccccc23)c1`, the activity change, negative = inhibition is -9.05%.
For `COc1ccc(-c2ccc(CNCCCN3CCOCC3)o2)cc1Cl` the value was -8.26%.
`Cc1cc(OCCN2CCCC2)cc(C(C)C)c1`: the activity change, negative = inhibition is -2.52%.
As for `CCCCOc1ccc(CNC(=O)c2ccc3c(c2)N(C)C(=O)C2CCCCN32)cc1` (configuration not stated), the activity change, negative = inhibition is 20.7%.
For `CSc1ncc(Cl)c(C(=O)Nc2ccc(S(=O)(=O)N3CCCC(C)C3)cc2)n1` (configuration not stated), the activity change, negative = inhibition was -5.19%.
Then `O=C(NCCC1=CCCCC1)c1ccc2c(c1)N(Cc1ccccc1F)C(=O)c1ccccc1S2(=O)=O`, with -12.5%; and `O=C(CSc1n[nH]c(-c2cccnc2)n1)Nc1ccc(Cl)cc1`, with 24.7%.
Take `O=C(c1ccc2c(c1)N(Cc1ccccc1)C(=O)c1ccccc1S2(=O)=O)N1CCCC1`: the activity change, negative = inhibition is 1.23%.
For the compound `NS(=O)(=O)c1ccc(CCNC(=S)Nc2ccc(S(N)(=O)=O)cc2)cc1`, the activity change, negative = inhibition was -10.1%.
Regarding `COc1ccc(CNC(=O)COc2ccccc2C(=O)c2cnn(-c3ccccc3)c2)cc1OC`, the activity change, negative = inhibition is -32.7% (active).
Take `O=c1cc(COc2cccc(C(F)(F)F)c2)nc2sc3c(n12)CCCC3`: the activity change, negative = inhibition was -4.09%.
As to `O=C(NNC(=O)c1ccc(-n2cncn2)c([N+](=O)[O-])c1)c1ccccc1`, the activity change, negative = inhibition is -5.21%.
On to `COc1cccc(NC(=O)CN(C)C(=O)/C=C/c2cc(OC)ccc2OC)c1`, for which the activity change, negative = inhibition is 24.2%.
As for `COc1ccccc1CNC(=O)COC(=O)c1sc(C)nc1C`, the activity change, negative = inhibition is -37.9% (active).
For `COc1ccc(CNc2ccc3c(c2)CCC3)cc1OC` the value was 9.59%.
For `CCCOn1c(-n2nc(C)cc2C)nc2ccccc2c1=O` the value was -4.18%; for `Cc1cc(C)c(NC(=O)CSc2nc3nccnc3c(=O)n2CCc2c[nH]c3ccccc23)c(C)c1`, 1.52%.
Then `Cc1ccc2c(=O)c(C(=O)c3ccc(F)cc3)cn(CC(=O)NC3CCCCC3)c2n1`, with -3.19%.
In the case of `Cc1ccc(NC(=O)NC(C)c2c(-n3cccc3)sc(C)c2C)c(C)c1` (configuration not stated), the activity change, negative = inhibition is -16%.
For `CC(C)(C)C(=O)NCCCNc1ccc([N+](=O)[O-])cc1`, the activity change, negative = inhibition is -35.6% (active).
Then `Cc1ccc(/C=C(\C#N)C(=O)Nc2cc(C)ccc2C)cc1`, with 2.52%; and `COc1cc2c(cc1OC)C(COc1ccc(F)cc1)N(C(=O)c1ccccc1F)CC2` (configuration not stated), with 1.87%.
For `CCC1=Nc2cc(C(=O)NCCCN3CCOCC3)ccc2Sc2ccc(Br)cc21` the value was 11%; for `Cc1ccccc1CNC(=O)CCCn1nc(C)c2sc3ccccc3c2c1=O`, -0.115%; for `CCn1c(=O)cc(OCC(=O)NCCCN2CCN(c3cccc(Cl)c3)CC2)c2ccccc21`, -46.8% (active).
As for `COc1ccc(N=C2SC(C(=O)Nc3ccc(F)cc3)CC(=O)N2C)cc1` (configuration not stated), the activity change, negative = inhibition was 5.67%.
Then `CCCn1nc(Oc2nc(NC(C)C)nc(N(C)C)n2)ccc1=O`, with -79.5% (active); and `Cc1ccc(S(=O)(=O)N2CCCC(C(=O)N3CCN(C)CC3)C2)cc1` (configuration not stated), with 10.2%; and `Cc1ccc(NC(=O)c2cc(S(=O)(=O)NCCC3=CCCCC3)ccc2F)cc1C`, with -29.8%.
Then `CCOC(=O)C1=C(CSc2nccn2C)NC(=O)NC1c1ccc(OC)cc1` (configuration not stated), with -35% (active); and `Cc1cc(C)cc(NC(=O)CCS(=O)(=O)c2cc3c4c(c2)CCN4C(=O)CC3)c1`, with 20.6%.
`Cc1ccc(OCCSc2nc(C)c(Cc3ccccc3)c(=O)[nH]2)cc1`: the activity change, negative = inhibition was -2.95%.
Consider `O=C(c1ccc(Cl)c(Cl)c1)N1CCCC1`, for which the activity change, negative = inhibition is -10.9%.
For `CCOC(=O)c1ccc(N2C(=O)c3n[nH]c(C)c3C2c2ccc(O)c(OC)c2)cc1` (configuration not stated) the value was -4.29%.
On to `CCCCN(CC)C(=O)c1c[nH]c2ccc(S(=O)(=O)Nc3cccc(OC)c3)cc2c1=O`, for which the activity change, negative = inhibition is 16.9%.
For `COc1ccc(NC(C(=O)Nc2cccc(C(C)=O)c2)c2ccccc2)cc1` (configuration not stated) the value was 0.474%; for `COc1ccccc1CN(C)C(=O)c1cc2ccccc2o1`, -35.2% (active); for `O=c1cc2nc(-c3ccccc3)nc(SCCOc3ccc(Cl)cc3)n2[nH]1`, -2.6%.
For `O=C(CSc1nnc(-c2cccnc2)n1Cc1ccco1)c1ccc(Cl)c(Cl)c1` the value was 18.2%.
Then `O=C(NCC(c1cccnc1)N1CCc2ccccc21)c1cccc(C(F)(F)F)c1` (configuration not stated), with 4.34%; and `COc1ccc(C(=O)NC2CC(C)(C)NC(C)(C)C2)cc1OC`, with -30.4% (active).
As for `Oc1ccc(-c2csc(Nc3cccnc3)n2)cc1`, the activity change, negative = inhibition is -30.4% (active).
For `Cc1ccc(NC(=O)Nc2ccc3oc(C)nc3c2)cc1` the value was -1.61%; for `CCOc1ccccc1N(CC)C(=O)c1cc2ccc3cccnc3c2[nH]1`, 15.7%.
For the compound `CN(C)CCCNC(=S)N1CCN(c2nc(-c3ccccc3)cs2)CC1`, the activity change, negative = inhibition is -48% (active).
In the case of `O=C(CN1CCc2ccccc2C1)Nc1cccc(S(=O)(=O)N2CCOCC2)c1`, the activity change, negative = inhibition was 27.4%.
For `CCC(NC(=O)c1cc(COc2ccc(F)c(F)c2)on1)c1ccncc1` (configuration not stated), the activity change, negative = inhibition was -27.1%.
Then `COc1ccc(N2CCN(S(=O)(=O)c3ccc4c(c3)N(C(C)=O)CCO4)CC2)cc1`, with -18%.
Then `Cc1ccccc1CN1CCC(CNC(=O)c2cc3ccc4cccnc4c3[nH]2)CC1`, with -3.23%; and `CN(c1ccccc1)S(=O)(=O)c1cccc(NC(=O)Cc2c(F)cccc2Cl)c1`, with -47.4% (active).
For `Cc1c(C)n(Cc2ccc(Cl)cc2)c2ccc(C(=O)NCCc3ccc(S(N)(=O)=O)cc3)cc12`, the activity change, negative = inhibition was -36.4% (active).
For `Cc1ccc(C(=O)NCCSc2c(C)[nH]c3ccccc23)cc1C` the value was -23.5%.
With `O=C(NCCCN1CCOCC1)c1cc(-c2ccc(Cl)cc2)on1`, the activity change, negative = inhibition is 7.89%.
`CCOc1ccc(OCC)c(NS(=O)(=O)c2ccc3[nH]c(=O)ccc3c2)c1`: the activity change, negative = inhibition was -7.27%.
For the compound `O=C(Nc1ccc2c(c1)OCCO2)C1CCCC1`, the activity change, negative = inhibition was -32.7% (active).
Regarding `COc1ccc(-c2onc(C)c2C)cc1S(=O)(=O)NCc1cccs1`, the activity change, negative = inhibition was -23.8%.
In the case of `O=C(CSc1n[nH]c(-c2ccccc2)n1)N1CCCCC1`, the activity change, negative = inhibition is -15.7%.
Then `COc1ccccc1NC(=O)c1cc(C2CC2)nc2c1c(C)nn2-c1ccc(C)cc1`, with 3.81%; and `COc1ccc(CNC(=O)c2cc3c(=O)[nH]c4ccccc4c3s2)cc1`, with -33.6% (active).
Then `CCOC(=O)c1cc2c(=O)n3ccccc3nc2n(Cc2ccco2)c1=NC(=O)c1ccc(F)cc1`, with -29.5%.
Then `CCN(CC(=O)NCc1ccco1)S(=O)(=O)c1ccc(F)cc1`, with -0.842%; and `COc1ccc(C2Nc3ccccc3C(=O)N2Cc2ccccc2)cc1Cn1nnc2ccccc21` (configuration not stated), with 12.5%; and `Cc1ccccc1CNC(=O)C1CCCN(S(=O)(=O)N(C)c2ccc(F)cc2)C1` (configuration not stated), with -10.3%.
For `CCn1c(CSc2ncccn2)nnc1SCC(=O)N1c2ccccc2CC1C` (configuration not stated), the activity change, negative = inhibition is -3.34%.
For the compound `CC(=O)c1cccc(NC(=O)c2nc(-c3ccccc3)n(-c3cccc(C)c3)n2)c1`, the activity change, negative = inhibition is -15.7%.
Then `O=S(=O)(NCCc1ccc(F)cc1)c1cccc2cccnc12`, with -44.7% (active); and `Cc1c(N=Nc2ccc(N(C)C)cc2)c(=O)n(-c2ccccc2)n1C`, with -0.41%.
For `CCOC(=O)N1CCN(CC(=O)Nc2ccc(F)cc2)CC1` the value was 4.05%.
For `CCOc1ccc(NC(=O)c2c(NC(=O)Cc3ccccc3)sc3c2CCCCC3)cc1` the value was 0.456%; for `CCc1ccc(NC(=O)c2sc3nc4c(cc3c2N)CN(CC)CC4)cc1`, -15.6%; for `COC(=O)C1(C)NC(c2ccc(F)cc2)C2C(=O)N(c3ccccc3)C(=O)C21` (configuration not stated), 0.925%.
For `CCOC(=O)C(=CNNc1ccsc1C(=O)OC)C(=O)OCC`, the activity change, negative = inhibition was 12.1%.
Then `Cc1ccc(NC(=O)CN2C(=O)CC(C)Sc3ccccc32)c(C)c1` (configuration not stated), with 5.35%; and `CCCCn1cc(S(=O)(=O)c2ccc(OCC)cc2)c(=O)c2cc(OC)c(OC)cc21`, with 4.22%.
As for `Cc1ccc(C(=O)CSc2nc(-c3ccccc3)nc3c2CCCC3)c(C)c1`, the activity change, negative = inhibition was 17.2%.
For `CC(Sc1nnc(-c2cccs2)n1C1CC1)C(=O)NCC1CCCO1` (configuration not stated) the value was -30.6% (active).
For `O=C(c1ccc2c(c1)N(Cc1ccc(Cl)cc1)C(=O)c1ccccc1S2(=O)=O)N1CCCCC1` the value was 5.67%.
Then `COc1ccc(C)cc1NC(=O)CSc1ccc(Cl)cc1`, with 3.7%; and `COc1cc(OC)cc(C(=O)NCCSCc2ccco2)c1`, with 4.54%; and `Cn1c(CC(=O)NNC(=O)c2ccccc2F)nc2ccccc21`, with -11.4%.
`COc1cccc(COC(=O)C2CCN(S(=O)(=O)c3cccs3)CC2)c1OC`: the activity change, negative = inhibition was -15.5%.
